# Measured values: PubChem BioAssay (NCI)
# About 83,000 compounds went through this panel and 20% of them were active in at least one assay; those are over-represented in the sample as a whole.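 Results are percent growth after 48 hours of single-concentration exposure. 100 means growth as in untreated cells, lower positive values show inhibition; negative values down to -100 show cell death.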 Active and inactive are the calls of the source. How the source made its calls: active means growth percent below 10; inactive means the rest.
# System: T-47D breast
# Assay: NCI-60 one-dose screen, 48 h (100 = growth as untreated, 0 = no growth, -100 = all killed)
# Settings: 10 µM unless noted
row,SMILES,growth
1,O=[N+]([O-])c1cc([N+](=O)[O-])c(C(F)(F)F)cc1NN=C(c1ccc(O)cc1)c1ccc(O)cc1,-6.47% (active)
2,O=C(COc1cccc(/C=C2\Oc3ccccc3C2=O)c1)c1ccc([N+](=O)[O-])cc1,51.6% (inactive)
3,COc1cc(NCc2cn(-c3ccc(C(=O)O)cc3)nc2-c2ccc(C(=O)O)cc2)cc(OC)c1OC,93.7% (inactive)
4,COc1ncc(-c2ccc3nccc(C#CCCCCC(=O)NO)c3c2)cc1NS(=O)(=O)c1ccc(F)cc1F,-22.6% (active)
5,O=C(O)CSCc1nnc2n(Cc3ccccc3)c(=O)c3c4c(sc3n12)CCCC4,85% (inactive)
6,C[C@]12CCc3nc(Nc4ccccc4)sc3C1=CC[C@@H]1[C@@H]2CC[C@]2(C)/C(=N/NC(N)=S)CC[C@@H]12,9.46% (active)
7,C=C(C)C1CCC2(C(=O)O)CCC3(C)C(CCC4C5(C)CCC(OC(=O)NCc6ccccc6)C(C)(C)C5CCC43C)C12 (stereo not drawn),33.9% (inactive)
8,CC(C)=CCC[C@](C)(O)[C@H]1CC[C@]2(C)[C@@H]1CC[C@@H]1[C@@]3(C)CC/C(=N/O)C(C)(C)[C@@H]3CC[C@]12C,7.5% [100 µM] (active)
9,N#CC1C(=O)NC(c2ccccc2[N+](=O)[O-])c2sc3c(F)cccc3c21 (stereo not drawn),2.51% (active)
10,Brc1ccc(-c2nnc3c4[nH]ccc4ncn23)cc1,57.6% (inactive)
11,CCCCCCCCCCCCNC(=S)N/N=C/c1ccccc1O,42.2% (inactive)
12,CC1(C)CC[C@]2(C(=O)O)CC[C@]3(C)[C@H](CC[C@@H]4[C@@]5(C)CCC(=O)C(C)(C)[C@@H]5CC[C@]43C)[C@H]2[C@H]1OC(=O)C(F)(F)F,-25.2% [100 µM] (active)
13,C#CCNC(=O)CC[C@@H](C)[C@H]1CC[C@H]2[C@@H]3CC[C@@H]4CC(=O)CC[C@]4(C)[C@H]3CC[C@]12C,4.15% [100 µM] (active)
14,C=C(C)[C@@H]1CC[C@]2(C)[C@H](CC[C@@H]3[C@@H]([C@@](C)(O)CCC=C(C)C)CC[C@]32C)[C@@]1(C)CCC(=O)O,17% [100 µM] (inactive)
15,CCOC(=O)COc1ccc2c(c1)O/C(=C\c1ccc(O)cc1)C2=O,99.9% (inactive)
16,O=c1c2c3c(sc2n2cnnc2n1Cc1ccccc1)CCCC3,38.4% (inactive)
17,CC(C)CSc1ncnc2nc[nH]c12,85.7% (inactive)

row,SMILES,growth
1,O=C(Oc1ccc(Cl)cc1[N+](=O)[O-])Oc1ccc(Cl)cc1[N+](=O)[O-],115% (inactive)
2,CCOC(=O)c1nn(C2CCCCO2)c2ccc(NC(=O)CSc3nc4ccccc4c(=O)[nH]3)cc12 (stereo not drawn),99.1% (inactive)
3,COc1ncc(-c2ccc3nccc(C#CCCCCC(=O)O)c3c2)cc1NS(=O)(=O)c1ccc(F)cc1F,-18.1% (active)
4,CCN(CC)CCS(=O)(=O)CCNc1ccnc2cc(Cl)ccc12,43.4% (inactive)
5,Cc1cc(N2CCCCCC2)nc(N2CCN(CC(=O)Nc3ccc4c(ccn4Cc4ccccc4)c3)CC2)n1,20.2% (inactive)
6,COc1cc(-c2cc(-c3ccc(Nc4ncnc5cc(Cl)ccc45)cc3)nc(N3CCCCC3)n2)cc(OC)c1OC,91.3% (inactive)
7,O=C(Nc1cccc2cccnc12)c1cc(C(=O)c2ccc(Cl)cc2)n2ccc(-c3ccncc3)cc12,95.7% (inactive)
8,O=C1/C(=C/c2cccc(OCc3ccccc3)c2)Oc2cc(OCCN3CCCCC3)ccc21,89.9% (inactive)
9,COc1cc2c(c(OC)c1OC)-c1ccc(NNC(N)=S)c(=O)cc1[C@@H](NC(C)=O)CC2,70.7% (inactive)
10,CCOC(=O)c1nn(C2CCCCO2)c2ccc(NC(=O)CN3CCOCC3)cc12 (stereo not drawn),98.9% (inactive)
11,O=S(=O)(NCc1ccccc1)c1ncnc2nc[nH]c12,107% (inactive)
12,COc1ccccc1S(=O)Nc1ccccc1 (stereo not drawn),107% (inactive)
13,CC(=O)n1cc(C=O)c2ccccc21,98.8% (inactive)
14,CC(C)=CCC[C@](C)(O)[C@H]1CC[C@]2(C)[C@@H]1CC[C@@H]1[C@@]3(C)CC[C@H](OC(=O)CCC(=O)O)C(C)(C)[C@@H]3CC[C@]12C,25.7% [100 µM] (inactive)
15,COc1ccc(C2NC(=O)C(C#N)c3c2sc2c(F)cccc32)cc1 (stereo not drawn),80.2% (inactive)
16,Cc1ccc(NC(=O)N[C@@H](Cc2cc(F)cc(F)c2)C(=O)N[C@@H]2C(=O)N3CCC[C@H]3C(=O)N3CCCC[C@H]3C(=O)N[C@@H](C)C(=O)N3C[C@H](C)C[C@H]3C(=O)O[C@H]2C)cc1,19.7% (inactive)
